Assay results published in the supplement of paper PMC3334620.
In all, about 33,000 sequences were measured (“E-score (-0.5 to 0.5)”: median about -0.012, highest 2% from about 0.29 on). The entries come from a sample that favours the highest values as a whole.

Target: T1, Ybr033w (UniProt P38073)
T1 sequence: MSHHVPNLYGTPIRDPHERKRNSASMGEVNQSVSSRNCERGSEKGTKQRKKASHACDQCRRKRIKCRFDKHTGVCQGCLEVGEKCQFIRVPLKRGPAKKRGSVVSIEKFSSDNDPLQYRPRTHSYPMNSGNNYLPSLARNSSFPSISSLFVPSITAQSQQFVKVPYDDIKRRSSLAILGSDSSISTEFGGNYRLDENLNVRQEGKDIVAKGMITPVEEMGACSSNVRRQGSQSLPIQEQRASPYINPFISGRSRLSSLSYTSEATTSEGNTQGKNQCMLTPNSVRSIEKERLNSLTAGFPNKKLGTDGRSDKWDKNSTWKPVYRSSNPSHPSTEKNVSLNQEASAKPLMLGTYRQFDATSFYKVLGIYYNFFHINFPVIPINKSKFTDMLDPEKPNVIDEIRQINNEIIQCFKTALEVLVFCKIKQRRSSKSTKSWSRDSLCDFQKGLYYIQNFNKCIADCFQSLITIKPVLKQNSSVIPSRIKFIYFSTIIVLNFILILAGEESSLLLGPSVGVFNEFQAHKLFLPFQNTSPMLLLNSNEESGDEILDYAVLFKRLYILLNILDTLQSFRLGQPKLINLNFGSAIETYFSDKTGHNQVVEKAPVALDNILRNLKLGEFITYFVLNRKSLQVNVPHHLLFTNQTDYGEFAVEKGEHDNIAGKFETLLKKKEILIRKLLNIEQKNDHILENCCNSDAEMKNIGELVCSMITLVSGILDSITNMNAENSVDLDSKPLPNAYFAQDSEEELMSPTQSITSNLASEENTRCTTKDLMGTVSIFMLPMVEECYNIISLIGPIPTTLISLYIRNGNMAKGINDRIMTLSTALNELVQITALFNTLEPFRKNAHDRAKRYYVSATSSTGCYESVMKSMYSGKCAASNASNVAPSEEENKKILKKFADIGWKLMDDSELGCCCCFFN
Assay: PBM E-score (8-mer binding enrichment) (E-score (-0.5 to 0.5)); higher = stronger / more preferred TF binding
Conditions: protein concentration: 200 nM; construct: GST-full length
Summary of the method: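 Detection of bound protein used fluorescent anti-GST, with scans normalised by masliner. The proteins were GST-tagged yeast transcription factors applied at about 100-200 nM to universal all-10-mer Agilent arrays made double-stranded by primer extension. Each ungapped eight-base word, pooled with its reverse complement, was scored with an E-score from the Universal PBM Analysis Suite.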

Sequence | PBM E-score
GCGCGCGC | 0.334
AACTTATG | 0.223
TAAAATGA | 0.217
AGGTAGGC | -0.147
CCGGATCA | 0.345
AACAAAAA | 0.212
GTAGGACA | 0.012
GAAAATCC | 0.308
ACGCGACT | -0.174
ATTCAGTA | 0.13
CGGGATTA | 0.312
CTAATAGA | 0.06
ACGGATCA | 0.236
AGCTCTGG | -0.197
AAAGCAAT | 0.16
CGGGGGAG | -0.329
GGGAATAC | -0.0369
ATTTTTGG | 0.0437
AGAATATA | 0.134
CCCCTTTC | -0.262
ACCTTTTG | -0.0505
CGAAGAAA | 0.156
GAGACGCC | -0.0848
AGGATAAC | -0.109
TAGTTAAA | 0.296

Sequence | PBM E-score
CCTGCACG | -0.159
GATAAATC | 0.304
CAAACTTA | 0.191
CACAGAGC | -0.121
CAGGTAGG | -0.052
CCCGGGAC | -0.322
AATTAACA | 0.295
GACCAGGC | -0.164
AGGATCAA | 0.317
GATCAATA | 0.329
AATACAAA | 0.302
TCTAATAA | 0.291
ATTATTTG | 0.335
AAAAACCC | 0.164
GAAAAACC | 0.386
AGAGGTGG | -0.156
GACTAGTA | 0.0157
CTGATTCC | -0.0421
AGATTTCC | 0.135
GGAAGAAA | 0.34
CACTAGTA | 0.0533
GATAATGC | 0.115
AAAAGCCA | 0.3
ATTACAAT | 0.0893
ATCTAAGC | 0.0351

Sequence | PBM E-score
GATATATC | 0.226
ACTATATC | 0.229
GGACGCGA | -0.0773
CACACTAA | 0.299
ACAATATC | 0.293
ACAAATAA | 0.265
AGAAAATC | 0.232
AAAAGACC | -0.141
ATTGATCC | 0.466
AGATTGAC | 0.0305
AATGATCC | 0.421
AATTAAAT | 0.276
CTTATTAC | 0.115
TCGATACA | 0.298
CCGAATAC | 0.105
AAAATCAG | 0.188
AGGTGCAG | -0.186
ATCTTTGG | 0.0693
GATCAAGA | 0.0926
AATCTATA | 0.297
AGGAAAAA | 0.431
TGCCAACA | 0.0786
CATATAAG | 0.114
GGAACACA | 0.149
AACTTGAA | 0.251

Sequence | PBM E-score
GAAAGCGA | 0.101
CGGGAACA | 0.331
GGAAAAGA | 0.0452
ATTCTTCA | 0.129
ACTCTAAC | 0.17
GAATTATC | 0.305
CGATTAAA | 0.174
AATGATTC | 0.306
GAATATAC | 0.141
ATTCGAAA | 0.12
CGGGGCAC | -0.319
ATTATAAG | 0.237
GGATTATA | 0.244
CCACTTAC | 0.0573
CATCGTAC | 0.0156
GGGGAGGA | -0.205
AAAGATAG | -0.0366
AAAGGAAA | 0.303
CAAAGTTA | 0.279
AGATCAAA | 0.111
TCCCTAAA | 0.0945
GTGATAAA | 0.102
ATAATAAC | 0.159
CCCTTTCA | -0.19
ACGGAAAG | 0.0247
